ANO1 activ: activators or potentiators of mouse TMEM16A chloride channel | Q8BHY3 | HEK293 TMEM16A/YFP-H148Q/I152L, iodide quench fluorescence; hits give low values | B-score at 10 µM | hit rate 0.3% among 340,000 | AID 623877;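 active means fluorescence-ratio B-score plate-corrected deviation score at least 3 library SD below zero, with starting fluorescence score within 5 deviations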;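 further: channel opened by trigger with iodide after compound preincubation; score built on the fluorescence ratio of max minus min over baseline; more negative score means more quench and so TMEM16A activation or potentiation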
CRFR2-BP ag: agonists of human CRF-binding protein/CRF-R2 receptor complex; activation, % at 13.2 µM; HEK293 CRF-R2/CRF-BP, calcium dye fluorescence (FLIPR); percent of saturating CRF peptide response; hit rate 0.46% among 350,000;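 active means activation of at least 50%, plus an integration ratio under a set limit after plate pattern correction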;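 further: plate controls were neutral control wells without compound for no effect and CRF at EC100 for full effect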
CRFBP-R2 block: antagonists of CRF-binding protein/CRF-R2 receptor complex; HEK293 CRF-R2/CRF-BP, CRF-induced calcium fluorescence; inhibition, % at 11.8 µM; AID 588475; hit rate 0.59% among 350,000;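 active means inhibition of the ligand-induced calcium signal above about 50% at the single tested concentration, limit read from the data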
ANO1 block: inhibitors of mouse TMEM16A calcium-activated chloride channel; Q8BHY3; HEK293 TMEM16A/YFP iodide influx fluorescence, ionomycin; normalized B-score (activity score, 25-100; higher = stronger inhibition) at 10 µM; hit rate 1.2% among 310,000;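 active means ratio plate-corrected score three or more library SD toward inhibition, starting fluorescence score within five deviations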;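 further: score derived from kinetic fluorescence span divided by baseline fluorescence per well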
NR3A LBD binder: modulates the human NR3A ligand-binding domain; NR3A LBD differential scanning fluorimetry, Tm shift; 0% = protein alone, 100% = glycine-bound protein; Tm shift relative to glycine control, % at 25 µM; hit rate 2.5% among 340,000;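 active means melting temperature shift of at least 10% of the positive control shift, at one fixed dose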
MPTP inh: inhibitors of mitochondrial permeability transition pore; isolated mouse mitochondria, Ca2+ swelling absorbance, 30 min; inhibition, % at 10 µM; hit rate 1.4% among 360,000; AID 602449;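 active means inhibition of 50% or more, scaled per plate between neutral and stimulator controls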;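 further: 0% = DMSO wells given calcium and 100% = 1 mM EGTA wells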
TMEM16A reconf: reconfirmed blocker of mouse TMEM16A calcium-activated chloride channel. HEK293 TMEM16A/YFP-H148Q, iodide quench fluorescence; ionomycin added to raise cell calcium. shares compounds with ANO1 block. inhibition, % at 10 µM. hit rate 39% among 2,300;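 active means mean duplicate percent inhibition, scaled so buffer wells are 0 and the reference blocker 100, over three buffer SD above buffer mean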
HEK293 Ca mobil: counter-screen for TMEM16A inhibitors: effect on calcium mobilization | hit rate 2% among 2,300 | TMEM16A/YFP HEK293, Fluo4 calcium mobilization | shares compounds with ANO1 block | calcium response (% of ionomycin), % at 10 µM;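 active means duplicate-averaged calcium signal over 20% of the ionomycin maximum, relative to buffer baseline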;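 further: each well's signal is peak minus trough fluorescence divided by its pre-addition baseline; 0% = buffer wells and 100% = ionomycin wells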
YFP-HEK293 quench: parental YFP-HEK293 iodide quench counter-screen activity; YFP ratio F(max-min)/F0 at 10 µM; ionomycin; shares compounds with ANO1 block; 2,300 tested, under 10 active;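 active means yellow fluorescent protein signal ratio exceeding the buffer control mean by over 5 SD of those controls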;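 further: ratio is mean of duplicate wells from kinetic YFP trace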
ClC-1 rat inh: rat ClC-1 inhibition, TMEM16A specificity screen | ratio percent, % at 10 µM | shares compounds with ANO1 block | 2,300 tested, under 10 active | CHO ClC-1-YFP, iodide influx fluorescence quench; iodide control reads 0, buffer control 100;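 active means duplicate-mean ratio percent above the mean of iodide-only control wells, which defines zero, plus 5 of their SD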;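 further: higher percent means stronger block of ClC-1 iodide influx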
An asterisk follows results filed as active; i = inactive; / = no result given. Only some compounds are listed: those with a hit (about 5.1% of all), similar ones and a draw of the others.

SMILES	ANO1 activ	CRFR2-BP ag	CRFBP-R2 block	ANO1 block	NR3A LBD binder	MPTP inh	TMEM16A reconf	HEK293 Ca mobil	YFP-HEK293 quench	ClC-1 rat inh
CCN(CC)C(=O)c1sc2nc(-c3cccs3)cc(-c3ccc(Cl)cc3)c2c1N	i	10	-11	i	-2	0	/	/	/	/
O=C(O)c1ccc2c(c1)C(=O)/C(=C\c1ccco1)C2=O	i	0	0	i	3	3	/	/	/	/
CCOC(=O)c1ccccc1NS(=O)(=O)c1ccc(C)cc1	i	4	3	i	0	3	/	/	/	/
Cc1ccc(C)c(S(=O)(=O)C(C#N)c2nc3ccccc3nc2N2CCCC2)c1 (configuration not stated)	i	0	9	i	-1	-2	i	i	-0.73	-8
CCN(CC1COc2ccccc2O1)C(=S)NC1CC2CCC1C2 (configuration not stated)	i	0	-8	100*	3	-1	i	i	-0.83	-10
[O-][n+]1ccc(CC(O)(C(F)(F)F)C(F)(F)F)cc1	/	-1	3	/	/	0	/	/	/	/
COc1ccccc1OCC(=O)Nc1nc(C)c(C)s1	i	0	-9	i	-1	0	/	/	/	/
COc1ccc(-n2c(=O)cc(N3CCN(c4ccccc4F)CC3)[nH]c2=O)cc1	i	1	-6	25*	-3	-1	i	i	-1	-6
COC(=O)[C@H](Cc1ccccc1)NC(=O)/C=C/[C@H]1O[C@@H](n2cc(C)c(=O)[nH]c2=O)C[C@@H]1O	/	/	/	/	/	-1	/	/	/	/
CCN(CC(=O)Nc1c(F)cccc1F)C(=O)CCc1ccc(OC)cc1	i	0	-1	i	-2	-2	/	/	/	/
CCc1nnc(NC(=O)CSc2nnc(-c3ccccc3OC)n2-c2ccccc2)s1	i	-1	0	25*	-1	3	i	i	-1.1	-10
COc1ccc(-c2csc3nc(-c4cccnc4)nc(Cl)c23)cc1OC	i	1	8	25*	-21	22	i	i	-1.2	-19
CCOC(=O)CC(=O)CSc1nc(C)cc(C)c1C#N	i	2	-6	i	-1	0	/	/	/	/
CCOC(=O)c1ccc(NC(=O)c2ccc(CN3CCc4ccccc4C3)cc2)cc1	i	7	-10	100*	1	0	16%*	i	-1.1	-8
COC(=O)N/N=C/c1c[nH]c2ccccc12	i	-2	32	i	-14	1	/	/	/	/
CC(C)(C)c1ccc(OCC(=O)Nc2ccc(C(=O)Nc3ccccc3C(=O)O)cc2)cc1	i	0	23	25*	9	-1	56%*	42%*	-1.2	-11
Cc1ccc(C(=O)Nc2ccc3c(c2)OCO3)cc1Cl	i	/	/	i	/	1	/	/	/	/
Cc1cccc(/C=N/NC(=O)c2cc3c(s2)-c2ccccc2CC3)c1	i	3	-8	i	4	1	/	/	/	/
CC1CC(C)CN(Cc2nc3c(c(=O)n(C)c(=O)n3C)n2CCN2CCOCC2)C1 (configuration not stated)	i	2	-3	100*	-1	0	i	i	-1.2	-4
CCOc1ccc(S(=O)(=O)N2CCCCC2)c2ccccc12	i	0	15	25*	-1	0	i	i	-0.98	-14
CNC(=S)N(Cc1ccc(OC)cc1)C1CC(=O)N(c2ccc(Cl)cc2)C1=O (configuration not stated)	i	-1	5	i	32*	1	28%*	i	-0.96	-4
Cc1cccc(NC(=O)c2ccc(CN3CCN(Cc4ccccc4)CC3)cc2)c1	i	4	0	25*	-2	1	i	i	-0.87	-12
CC(C)=CCn1c2ccc(NC(=O)NCc3ccc(F)cc3)cc2c(=O)n1C	/	/	/	/	/	1	/	/	/	/
CC[C@]12c3[nH]c4cc(-c5ccco5)ccc4c3CCN1C(=O)[C@@H](CC(=O)NCCN1CCOCC1)C[C@@H]2C(=O)N1CCN(C(=O)C2CC2)CC1	/	0	7	/	-1	-1	/	/	/	/
COC(=O)c1nc[nH]c1[N+](=O)[O-]	i	-1	-1	/	0	-1	/	/	/	/
SMILES	ANO1 activ	CRFR2-BP ag	CRFBP-R2 block	ANO1 block	NR3A LBD binder	MPTP inh	TMEM16A reconf	HEK293 Ca mobil	YFP-HEK293 quench	ClC-1 rat inh
Cc1ccc(-c2nc(CSCC(=O)N3CCOCC3)c(C)o2)cc1	i	-1	-5	i	2	2	/	/	/	/
O=C(O)CCCC(=O)OCc1c(-c2ccccc2)ncc2ccccc12	i	0	-6	/	1	-2	/	/	/	/
COc1ccccc1N1CCN(C(=O)c2sc3nc(-c4ccc(F)cc4)cn3c2C)CC1	i	0	-6	25*	-4	0	i	i	-0.92	-7
CCc1ccc2c(CN(CC)Cc3nc4ccccc4c(=O)[nH]3)cc(=O)oc2c1	i	0	-9	25*	3	0	i	i	-0.93	1
CN(Cc1ccccc1)C(=O)C1CCN(S(=O)(=O)c2cccc3nsnc23)CC1	i	2	-5	i	2	-1	/	/	/	/
COc1cc(C(F)(F)F)ccc1C(=O)NCCc1ccco1	i	-6	7	i	1	0	/	/	/	/
CN(C)c1nc2c(c(=O)[nH]c(=O)n2C)n1CCCc1ccccc1	i	0	-4	i	0	1	/	/	/	/
OC(c1cccc(Cl)c1)c1nc(/C=C/c2ccccc2)cs1 (configuration not stated)	/	/	/	/	/	2	/	/	/	/
Cc1ccc(C(=O)O/N=C2\CC3CCC2(C)C3(C)C)cc1 (configuration not stated)	i	-1	-13	25*	-1	0	i	i	-1.1	-4

Assay outcomes deposited in PubChem BioAssay by several laboratories.
